This is an account of results in PubChem BioAssay (NCATS).

Each structure is given as a SMILES string. Records with an inconclusive call do not appear. Unmarked numbers belong to inactive results. Activity calls are given as the source filed them. Calls follow the shape of the dose curve; as a rule, active = well fitted curve in the direction sought with a large enough effect; inconclusive = small, poorly fitted or top-dose-only effect, or effect the other way, or another doubt; inactive = no such curve, though single readings can be large or run the other way. Bridge positions count the residues as written; N and C are the ends. Square brackets hold non-standard residues; d marks the D form. Side chains are listed from the residue outwards. Peptide text beside a SMILES is read from it. * marks the point of attachment. Phg(4-OMe) = COc1ccc([C@H](N)C(=O)O)cc1; d(aIle) = CC[C@H](C)[C@@H](N)C(=O)O; d(aThr) = C[C@@H](O)[C@@H](N)C(=O)O; NMeF = CN[C@@H](Cc1ccccc1)C(=O)O; Isobutyryl = CC(C)C(=O)*

One assay can be described thus: 10-beta competent E. coli microbial cell viability qHTS against the NCATS CANVASS Library (AID 1347376). Also: 0% is about no effect. To be noted: E. coli 10-beta viability, BacTiter-Glo ATP luminescence, overnight; series mostly up to 46.1 µM; activity change, negative = cytotoxic: at the top concentration. Summed up:
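E. coli 10-beta, 0.2 OD; cpds 11-pt; o/n 37C, 5% CO2; BacTiter-Glo 20 min RT; luminescence (ATP) = viable cells. Daunomycin ctrl.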
On to `C=C(C)CC[C@H](Cc1c(O)cc(O)c2c1O[C@H](c1ccc(O)cc1)CC2=O)C(=C)C`, for which the “activity change, negative = cytotoxic” value is -17.6%.

As to `COc1c(O)cc2c(c1O)C(=O)c1c(coc1C)C2=O`, the “activity change, negative = cytotoxic” value was -14.4%. Consider `C[C@]12CC[C@]3(C1)[C@H](CC2=O)C[C@@H](OC(=O)c1ccccc1)[C@H]1[C@](C)(C(=O)O)CCC[C@@]13C`, for which the “activity change, negative = cytotoxic” value is -11.6%. Still for that read-out and setting: to `COc1ccc2[nH]c3c(c2c1)CCN1C[C@H]2C[C@@H](OC(=O)c4cc(OC)c(OC)c(OC)c4)[C@H](OC)[C@@H](OC)[C@H]2C[C@H]31` belongs 1.38%. On the same count and under the same terms, to `CC(=O)O[C@H]1c2ccccc2-c2c3c(cc4c2[C@@H]1N(C(C)=O)CC4)OCO3` belongs -14.7%; to `C=CC(CCCCC)C1C(=O)NC(=O)C1C(=O)C1C2C(C)CC(C(=O)O)CC2CC1(O)C(=O)/C=C/C` (centres undefined), -2.14%; to `O[C@H]1c2ccccc2-c2c3c(cc4c2[C@@H]1NCC4)OCO3`, -13.6%. Consider `C[C@]12CCC[C@](C)(C(=O)O)[C@@H]1CC[C@@]1(C)c3cocc3CC[C@H]21`, for which the “activity change, negative = cytotoxic” value is 7.68%. Same read-out and setting: to `COc1cc(C2OCC3C(c4ccc(O)c(OC)c4)OCC23)ccc1O` (centres undefined) belongs -5.45% [at 9.19 µM]; to `COc1cc(O)c(C(=O)[C@@H]2[C@H](CC=C(C)C)C(C)=CC[C@H]2c2ccccc2)c(O)c1`, -13.7%. Same read-out and setting: for `C[n+]1cc2cc(C(N)=O)[nH]c3c(=N)c(Cl)c(N)c1c23` the value was -2.57%. Consider `CCC(=O)N[C@@H](C[C@H](C)C(Cl)(Cl)Cl)C(=O)N1C(=O)C=C(OC)[C@@H]1CC(C)C`, for which the “activity change, negative = cytotoxic” value is 7.67%. The same measure, in the same setting: for `O=c1cc(-c2ccc(O)c(O)c2)oc2cc(O[C@@H]3O[C@H](CO)[C@@H](O)[C@H](O)[C@H]3O)cc(O)c12` the value was -6.5%.

As to `C/C1=C/[C@@H](C)[C@H](O)[C@@H](O)/C=C/CC/C=C/C(=O)O[C@@H]1[C@H](C)C(=O)CCCC1CC(=O)NC(=O)C1`, the “activity change, negative = cytotoxic” value was -7.07%. For the compound `CN1CC[C@]2(c3cccc4c3N[C@H]3N(C)CC[C@@]43[C@]34CCN(C)[C@H]3Nc3ccccc34)c3ccccc3N[C@H]12`, the “activity change, negative = cytotoxic” value is 1.07%. On to `CC[C@H]1[C@H](C)[C@H](c2cc(OC)c(OC)cc2OC)[C@@H](C)[C@H](c2cc(OC)c(OC)cc2OC)[C@@]12C=C(OC)C(=O)C=C2OC`, for which the “activity change, negative = cytotoxic” value is -6.7%.

On to `CC(=O)Oc1cc2c(c(OC(C)=O)c1C1CCc3cc(Cl)c(Cl)n31)C(=O)n1c-2cc(Cl)c1Cl` (centres undefined), for which the “activity change, negative = cytotoxic” value was -2.72%.

`COc1cc2c(cc1OC)[C@@H](c1ccc3c(c1)OCO3)C(C)C(C)C2=O` (some centres undefined): the “activity change, negative = cytotoxic” value was -10.1%. For `C/C=C(/C)c1c(Cl)c(O)c(C)c2c1Oc1c(Cl)c(O)c(Cl)c(C)c1C(=O)O2`, the “activity change, negative = cytotoxic” value is -16.2%. For the compound `CC(C)C[C@@H]1c2c(O)c(C=O)c(O)c(C=O)c2O[C@]2(C)C=C[C@@H](C(C)C)C[C@H]12`, the “activity change, negative = cytotoxic” value was -1.54%. The same measure, in the same setting: for `C/C=C(/C)c1cc(O)c(C)c2c1Oc1cc(O)cc(C)c1C(=O)O2` the value was -4.99%; for `CC(C)[C@]12CC[C@@]3(C)[C@H](C)CC[C@H](O)[C@@]3(CC1)c1cc3c(cc12)[nH]c1ccccc13`, 0.531%. Still for that read-out and setting: to `C[C@H]1C=C[C@H]2CCCC[C@@H]2[C@H]1C(=O)[C@H]1CC2=C(C(=O)O)CCN2C1=O` belongs -11.6%; to `C/C=C(/C)c1c(Cl)c(OC)c(C)c2c1Oc1c(Cl)c(O)c(Cl)c(C)c1C(=O)O2`, -19.5%; to `C/C(=C\CC[C@@H](C)[C@H]1CC[C@]2(C)C3=CCC4C(C)(C)[C@@H](O)C[C@@H](O)[C@]4(C)C3[C@H](O)C[C@@]12C)CO` (some centres undefined), 3.99%. Same read-out and setting: to `COC12OC1(C13OC1(OC)C(=O)c1cc4cc(C)oc(=O)c4c(O)c1C3O)C(O)c1c(cc3cc(C)oc(=O)c3c1O)C2=O` (centres undefined) belongs -10.2%; to `CO[C@H]1[C@@H](OC(=O)/C(C)=C\[C@@H]2O[C@@H]2[C@H]2O[C@H]2C)[C@H](O)[C@H](OCC23C[C@@H]4[C@H](C)CC[C@H]4C4(C=O)CC2C=C(C(C)C)C34C(=O)O)O[C@@H]1C` (some centres undefined), 2.66%.

Another assay is described as follows: DH5-alpha competent E. coli microbial cell viability qHTS against the NCATS CANVASS Library (AID 1347377). As to viability signal change, negative = cytotoxic: 0% is about no effect. Conditions: BacTiter-Glo ATP luminescence, overnight; series mostly up to 46.1 µM; viability signal change, negative = cytotoxic: at the top concentration. Summed up:
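qHTS, 11-pt; E. coli DH5-alpha, 0.2 OD; o/n 37C/5% CO2; BacTiter-Glo, 20 min RT; luminescence.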
For the compound `CC(C)=CCC[C@]12c3cc4c(cc3CC[C@@]1(C)[C@H](C)CC[C@@H]2O)[nH]c1ccccc14`, the “viability signal change, negative = cytotoxic” value (“viability signal change” below) was 10.4%.

With `COc1cc(/C=C/C(=O)OC[C@@H](Cc2ccc(O)c(OC)c2)[C@@H](COC(=O)/C=C/c2ccc(O)c(OC)c2)Cc2ccc(O)c(OC)c2)ccc1O`, the outcome was inactive.

Regarding `C=C[C@@]1(C)CC[C@@H]([C@H](C)C(=O)/C=C/C(C)(C)O)O1`, the “viability signal change” value was 3.5%.

Turning to `O=C1CC2OCC=C3CN4C5CC3C2[C@@H]2N1c1ccccc1[C@]52C[C@@H]4C1=C[C@H]2C3CC4N(CC[C@@]45c4ccccc4N(C1=O)[C@@H]25)C/C3=C/CO` (some centres undefined), the “viability signal change” value was 8.65%. On to `CC[C@H](C)[C@H]1NC(=O)[C@@H](NC(=O)C(C)C)[C@@H](C)OC(=O)[C@H](COC(=O)CNC(C)=O)NC(=O)[C@@H]([C@@H](C)O)NC(=O)[C@H](Cc2ccccc2)N(C)C(=O)[C@H](c2ccc(OC)cc2)NC1=O` (Isobutyryl-T[d(aIle)][Phg(4-OMe)][NMeF][d(aThr)]S([Gly-Ac]); ester 1-C), for which the “viability signal change” value is 11.6%. As for `COc1c(O)cc2c(c1O)C(=O)c1c(coc1C)C2=O`, the “viability signal change” value is -2.05%.

Consider `Cc1occ2c1C(=O)c1c(cc(O)c(O)c1O)C2=O`, for which the “viability signal change” value was -25.3%. On the same count and under the same terms, for `COc1ccc2[nH]c3c(c2c1)CCN1C[C@H]2C[C@@H](OC(=O)c4cc(OC)c(OC)c(OC)c4)[C@H](OC)[C@@H](OC)[C@H]2C[C@H]31` the value was 27.7%; for `C=C[C@](Cl)(CBr)CCC=C(C)C`, 5.95%.

As to `CC(=O)O[C@H]1c2ccccc2-c2c3c(cc4c2[C@@H]1N(C(C)=O)CC4)OCO3`, the “viability signal change” value is 13.9%. In the case of `C=CC(CCCCC)C1C(=O)NC(=O)C1C(=O)C1C2C(C)CC(C(=O)O)CC2CC1(O)C(=O)/C=C/C` (centres undefined), the “viability signal change” value was 4.43%.

Regarding `C[C@]12CCC[C@](C)(C(=O)O)[C@@H]1CC[C@@]1(C)c3cocc3CC[C@H]21`, the call was inactive.

On to `COc1cc(C2OCC3C(c4ccc(O)c(OC)c4)OCC23)ccc1O` (centres undefined), for which the outcome is “inactive [at 9.19 µM]”. In the case of `C[n+]1cc2cc(C(N)=O)[nH]c3c(=N)c(Cl)c(N)c1c23`, the compound was classed as inactive. On to `COc1cc2c(c(O)c1O)C(=O)c1c(coc1C)C2=O`, for which the “viability signal change” value is 4.13%. Turning to `CCC(=O)N[C@@H](C[C@H](C)C(Cl)(Cl)Cl)C(=O)N1C(=O)C=C(OC)[C@@H]1CC(C)C`, the call was inactive.

Consider `O=c1cc(-c2ccc(O)c(O)c2)oc2cc(O[C@@H]3O[C@H](CO)[C@@H](O)[C@H](O)[C@H]3O)cc(O)c12`, for which the “viability signal change” value was -7.42%. `C/C1=C/[C@@H](C)[C@H](O)[C@@H](O)/C=C/CC/C=C/C(=O)O[C@@H]1[C@H](C)C(=O)CCCC1CC(=O)NC(=O)C1`: the “viability signal change” value is 4.27%. As for `CN1CC[C@]2(c3cccc4c3N[C@H]3N(C)CC[C@@]43[C@]34CCN(C)[C@H]3Nc3ccccc34)c3ccccc3N[C@H]12`, the “viability signal change” value was 29.9%.

Take `CC[C@H]1[C@H](C)[C@H](c2cc(OC)c(OC)cc2OC)[C@@H](C)[C@H](c2cc(OC)c(OC)cc2OC)[C@@]12C=C(OC)C(=O)C=C2OC`: the “viability signal change” value is 5.72%. In the case of `COc1cc2c(cc1OC)[C@@H](c1ccc3c(c1)OCO3)C(C)C(C)C2=O` (some centres undefined), the “viability signal change” value is 0.879%.

`CC(C)C[C@@H]1c2c(O)c(C=O)c(O)c(C=O)c2O[C@]2(C)C=C[C@@H](C(C)C)C[C@H]12`: the “viability signal change” value was 0.737%. Consider `C/C=C(/C)c1cc(O)c(C)c2c1Oc1cc(O)cc(C)c1C(=O)O2`, for which the call was inactive.

As to `CC(C)[C@]12CC[C@@]3(C)[C@H](C)CC[C@H](O)[C@@]3(CC1)c1cc3c(cc12)[nH]c1ccccc13`, the compound was classed as inactive.

Take `C[C@H]1C=C[C@H]2CCCC[C@@H]2[C@H]1C(=O)[C@H]1CC2=C(C(=O)O)CCN2C1=O`: the “viability signal change” value was 15.8%. In the case of `COC12OC1(C13OC1(OC)C(=O)c1cc4cc(C)oc(=O)c4c(O)c1C3O)C(O)c1c(cc3cc(C)oc(=O)c3c1O)C2=O` (centres undefined), the “viability signal change” value is 13.9%. As to `CO[C@H]1[C@@H](OC(=O)/C(C)=C\[C@@H]2O[C@@H]2[C@H]2O[C@H]2C)[C@H](O)[C@H](OCC23C[C@@H]4[C@H](C)CC[C@H]4C4(C=O)CC2C=C(C(C)C)C34C(=O)O)O[C@@H]1C` (some centres undefined), the outcome was inactive.
